A selection: hits, their analogues and other compounds. The true share with any hit is near 5.1%.
MPTP inh = inhibitors of mitochondrial permeability transition pore. isolated mouse mitochondria, Ca2+ swelling absorbance, 30 min. inhibition, % at 10 µM. 360,000 tested, 1.4% active. AID 602449;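 active = inhibition of 50% or more, scaled per plate between neutral and stimulator controls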;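 note: 0% = DMSO wells given calcium and 100% = 1 mM EGTA wells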
CRFBP-R2 block = antagonists of CRF-binding protein/CRF-R2 receptor complex. 350,000 tested, 0.59% active. HEK293 CRF-R2/CRF-BP, CRF-induced calcium fluorescence. inhibition, % at 11.8 µM. AID 588475;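 active = inhibition of the ligand-induced calcium signal above about 50% at the single tested concentration, limit read from the data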
ANO1 activ = mouse TMEM16A channel activation, primary screen | Q8BHY3 | HEK293 TMEM16A/YFP-H148Q/I152L, iodide quench fluorescence; hits give low values | B-score at 10 µM | 340,000 tested, 0.3% active;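 active = fluorescence-ratio B-score plate-corrected deviation score at least 3 library SD below zero, with starting fluorescence score within 5 deviations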;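 note: channel opened by trigger with iodide after compound preincubation; score built on the fluorescence ratio of max minus min over baseline; more negative score means more quench and so TMEM16A activation or potentiation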
TMEM16A inh = blocks the mouse calcium-activated chloride channel TMEM16A; Q8BHY3; HEK293 TMEM16A/YFP iodide influx fluorescence, ionomycin; 310,000 tested, 1.2% active; normalized B-score (activity score, 25-100; higher = stronger inhibition) at 10 µM;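 active = ratio plate-corrected score three or more library SD toward inhibition, starting fluorescence score within five deviations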;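 note: score derived from kinetic fluorescence span divided by baseline fluorescence per well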
CRFBP-R2 agonist = CRF-BP/CRF-R2 complex agonism | HEK293 CRF-R2/CRF-BP, calcium dye fluorescence (FLIPR); percent of saturating CRF peptide response | activation, % at 13.2 µM | 350,000 tested, 0.46% active;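 active = activation of at least 50%, plus an integration ratio under a set limit after plate pattern correction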;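 note: plate controls were neutral control wells without compound for no effect and CRF at EC100 for full effect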
NR3A LBD binder = modulates the human NR3A ligand-binding domain | NR3A LBD differential scanning fluorimetry, Tm shift; 0% = protein alone, 100% = glycine-bound protein | Tm shift relative to glycine control, % at 25 µM | 340,000 tested, 2.5% active | AID 1259313;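 active = melting temperature shift of at least 10% of the positive control shift, at one fixed dose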
TMEM16A reconf = reconfirmed blocker of mouse TMEM16A calcium-activated chloride channel; HEK293 TMEM16A/YFP-H148Q, iodide quench fluorescence; ionomycin added to raise cell calcium; AID 652189; 2,300 tested, 39% active; inhibition, % at 10 µM; shares compounds with TMEM16A inh;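 active = mean duplicate percent inhibition, scaled so buffer wells are 0 and the reference blocker 100, over three buffer SD above buffer mean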
TMEM16A Ca cntr = alters calcium mobilization in TMEM16A HEK293 cells, counter-screen; 2,300 tested, 2% active; calcium response (% of ionomycin), % at 10 µM; TMEM16A/YFP HEK293, Fluo4 calcium mobilization; AID 652231; shares compounds with TMEM16A inh;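 active = duplicate-averaged calcium signal over 20% of the ionomycin maximum, relative to buffer baseline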;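 note: each well's signal is peak minus trough fluorescence divided by its pre-addition baseline; 0% = buffer wells and 100% = ionomycin wells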
YFP-HEK293 quench = parental YFP-HEK293 iodide quench counter-screen activity; shares compounds with TMEM16A inh; ionomycin; YFP ratio F(max-min)/F0 at 10 µM; 2,300 tested, under 10 active;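 active = yellow fluorescent protein signal ratio exceeding the buffer control mean by over 5 SD of those controls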;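 note: ratio is mean of duplicate wells from kinetic YFP trace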
ClC-1 inh = rat ClC-1 inhibition, TMEM16A specificity screen; shares compounds with TMEM16A inh; CHO ClC-1-YFP, iodide influx fluorescence quench; iodide control reads 0, buffer control 100; ratio percent, % at 10 µM; 2,300 tested, under 10 active; AID 652236;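 active = duplicate-mean ratio percent above the mean of iodide-only control wells, which defines zero, plus 5 of their SD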;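 note: higher percent means stronger block of ClC-1 iodide influx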
The depositor's hits bear a star; i = inactive; / = not tested or not shown.

SMILES	MPTP inh	CRFBP-R2 block	ANO1 activ	TMEM16A inh	CRFBP-R2 agonist	NR3A LBD binder	TMEM16A reconf	TMEM16A Ca cntr	YFP-HEK293 quench	ClC-1 inh
COc1cccc(C(=O)NCCN2CCN(c3ccccc3)CC2)c1	0	1	i	i	-1	4	/	/	/	/
O=C(CSc1nc2ccccc2c(=O)n1CC1CCCO1)NCC1CCCO1 (configuration not stated)	1	16	i	100*	0	-3	i	i	-1.2	-8
COc1ccc(C(=O)NCCCN2CCCC2=O)cc1S(=O)(=O)N1CCOCC1	-1	-1	/	/	-2	/	/	/	/	/
CCN(C(=O)COC(=O)CCNS(=O)(=O)c1ccccc1F)c1c(N)n(Cc2ccccc2)c(=O)[nH]c1=O	0	12	i	/	-1	0	/	/	/	/
CC(=O)c1ccc(NC(=O)N2CCN(c3ccc(C)cc3)C(C)C2)cc1 (configuration not stated)	1	7	i	25*	0	0	i	i	-0.88	-4
CC1(C)CC(=O)C(CCC(=O)c2ccccc2)C(C)(C)N1 (configuration not stated)	2	7	i	25*	0	-3	i	i	-1.1	-14
CCNC(=O)C1CCCN(C(=O)c2ccc(N(C)C)cc2)CC1 (configuration not stated)	-2	/	/	/	/	/	/	/	/	/
CN1CCN(CC(=O)Nc2ccccc2Sc2ccccc2)CC1	0	48	i	i	-2	0	/	/	/	/
COc1ccc(/C=C2\SC(N3CCCCC3)=NC2=O)cc1OC	-1	-21	i	i	-4	-3	/	/	/	/
Cc1cc(C)nc(N/N=C/c2ccccc2OCc2ccc([N+](=O)[O-])cc2)n1	0	14	i	i	-4	-11	/	/	/	/
O=C(NCCOc1ccccc1)c1cc([N+](=O)[O-])ccc1N1CCOCC1	-1	-37	i	/	17	0	/	/	/	/
CC(C)(NO)/C(=N/O)c1cccs1	0	-14	i	25*	0	0	i	i	-1.1	-4
c1ccc(Nc2nc3ccccc3o2)cc1	-2	-8	i	i	0	1	/	/	/	/
O=C(Nc1ccc(S(=O)(=O)N2CCCC2)cc1)c1ccc(CN2CCc3ccccc3C2)cc1	49	-12	i	i	3	-25	/	/	/	/
O=C(c1ccc(F)cc1)N1CCC(c2ccccc2)C1 (configuration not stated)	0	4	i	i	-1	0	i	i	-0.82	-17
O=C(NC(=S)NCc1ccccc1Cl)c1cccs1	-1	0	i	/	0	-21	/	/	/	/
Cc1cc(C)nc(N2N=C(C(C)(C)C)CC2=O)n1	-1	2	i	i	0	-1	i	i	-1.1	-11
O=c1c2cc(Br)ccc2nc(-c2ccc(Cl)cc2)n1O	1	33	i	25*	73*	/	39%*	110%*	-0.87	-6
COC(=O)CN1C(=S)N(c2ccc(F)cc2)C(=O)C1CC(=O)Nc1ccc(F)cc1 (configuration not stated)	2	-4	i	i	-1	5	/	/	/	/
CCOc1cc(C(=O)Nc2cc(C)ccn2)cc(OCC)c1OCC	-1	0	i	100*	-5	-1	i	i	-1.4	-2
Cc1ccc(NC(=O)C2CCN(C(=O)NCc3ccccc3)CC2)cc1C	-2	4	i	i	0	1	/	/	/	/
OCCNc1c2ccccc2nc2c(F)c(F)c(F)c(F)c12	0	-113	i	i	69*	4	i	i	-1.3	2
c1ccc2c(c1)OCC(c1csc3ncnc(N4CCCC4)c13)O2 (configuration not stated)	12	-13	i	25*	-1	-4	20%*	i	-0.96	-12
O=C1CC(C(=O)Nc2ccccc2)N=C(N2CCCCC2)N1 (configuration not stated)	-1	5	i	i	0	-2	i	i	-1.1	-5
O=C(CN1C(=O)COc2ccccc21)c1ccc(Cl)cc1	0	4	i	i	0	1	i	i	-1.2	4
SMILES	MPTP inh	CRFBP-R2 block	ANO1 activ	TMEM16A inh	CRFBP-R2 agonist	NR3A LBD binder	TMEM16A reconf	TMEM16A Ca cntr	YFP-HEK293 quench	ClC-1 inh
O=C(Nc1ccc(S(=O)(=O)N2CCOCC2)cc1)c1ccc(CN2CCc3ccccc3C2)cc1	/	-13	/	100*	2	-3	50%*	i	-1.1	-28
COC(=O)c1cccc(F)c1C(=O)c1cccc2ccccc12	-2	7	i	/	-3	4	/	/	/	/
C/C(=N\NC(=O)C1CC1)c1ccc(C)cc1C	6	14	i	i	-2	1	/	/	/	/
CC(=O)Nc1ccccc1-c1cccc2nccn12	0	/	/	/	/	/	/	/	/	/
CC1=CC(C)(C)N2C(=O)C3(C(C#N)=C(N)Oc4cc(O)ccc43)c3c(C)c(C)cc1c32 (configuration not stated)	-4	66*	i	100*	-1	-8	45%*	i	-1.2	-14
COc1ccc(/C(O)=C/C(=O)C(=O)NNC(=O)C(O)(c2ccccc2)c2ccccc2)cc1	-10	20	-10*	100*	-3	-7	20%*	i	-1.4	0
Cc1ccc(NC(=O)Cn2c(=O)ccn(Cc3ccccc3)c2=O)cc1S(=O)(=O)N1CCOCC1	0	-1	/	/	-1	7	/	/	/	/
O=C(N/N=C/c1coc2ccccc2c1=O)c1ccc(Cl)cc1	0	-14	i	i	-2	1	/	/	/	/
